In the library only some 3.4% were active in any assay of this set; here they are far more common.
PAFAH1B3 FP inh: PAFAH1B3 enzyme inhibitors, primary screen, biochemical, fluorescence polarization, human; Platelet-activating factor acetylhydrolase IB subunit alpha1 (Homo sapiens), Q15102; recombinant PAFAH1B3, FP-rhodamine probe; inhibition, % at 3.39 µM; actives 0.28% (n = 340,000); AID 492972, 2010;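 active means inhibition above the screen-wide average of all tested compounds plus 3 SD, cut at about 25% in these data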
Target sequence (Q15102 whole entry, looked up): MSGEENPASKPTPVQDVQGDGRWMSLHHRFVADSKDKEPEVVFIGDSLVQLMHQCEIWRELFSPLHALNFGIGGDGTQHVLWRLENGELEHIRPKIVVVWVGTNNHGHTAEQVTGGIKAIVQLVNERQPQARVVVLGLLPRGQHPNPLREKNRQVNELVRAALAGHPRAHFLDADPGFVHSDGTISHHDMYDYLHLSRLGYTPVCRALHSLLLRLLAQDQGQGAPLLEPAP
PAFAH1B2 inh: PAFAH1B2 enzyme inhibitors, primary screen, biochemical, fluorescence polarization, human; actives 1.2% (n = 340,000); inhibition, % at 3.39 µM; Platelet-activating factor acetylhydrolase IB subunit alpha2 (Homo sapiens), P68402; AID 492953, 2010; recombinant PAFAH1B2, FP-rhodamine activity probe;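 active means inhibition above the mean of all tested compounds plus 3 SD, cut at about 24% in these data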
pPAFAH FP inh: pPAFAH enzyme inhibitors, primary screen, biochemical, fluorescence polarization, human. Platelet-activating factor acetylhydrolase (Homo sapiens), Q13093. recombinant pPAFAH, FP-rhodamine probe fluorescence polarization. inhibition, % at 3.39 µM. actives 1.5% (n = 330,000). AID 463082, 2010;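 active means inhibition above the mean inhibition across the screen plus 3 SD, cut at about 25% in these data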;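 further: inhibitors block binding of the rhodamine activity-based probe so polarization drops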
PP1 counter: PP1-alpha phosphatase inhibitors, primary screen, counter-screen for PP5 inhibitor project, biochemical, fluorescence, OMFP substrate, single point. purified PP1alpha. inhibition, % at 6.7 µM. actives 0.9% (n = 320,000). AID 2235, 2010;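 active means inhibition above the mean inhibition of all tested compounds plus 3 SD, computed separately for each screening campaign, cut at about 15% in these data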
Target sequence (P62136 whole entry, looked up): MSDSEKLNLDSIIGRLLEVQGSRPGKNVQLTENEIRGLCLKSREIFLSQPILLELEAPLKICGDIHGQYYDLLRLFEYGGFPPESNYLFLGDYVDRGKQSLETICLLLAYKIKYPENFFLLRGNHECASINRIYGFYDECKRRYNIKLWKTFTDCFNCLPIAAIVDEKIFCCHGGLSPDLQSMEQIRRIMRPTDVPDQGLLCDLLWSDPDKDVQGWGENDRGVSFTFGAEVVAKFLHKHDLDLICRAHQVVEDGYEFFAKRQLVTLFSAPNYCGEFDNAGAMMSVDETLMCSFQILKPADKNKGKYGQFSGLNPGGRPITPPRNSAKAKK
PAFAH2 inh: PAFAH2 enzyme inhibitors, primary screen, biochemical, fluorescence polarization, human; Platelet-activating factor acetylhydrolase 2, cytoplasmic (Homo sapiens), Q99487; inhibition, % at 3.39 µM; recombinant PAFAH2, FP-rhodamine activity probe; actives 0.99% (n = 340,000);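 active means inhibition above the mean over all tested compounds plus 3 SD, cut at about 30% in these data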;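 further: inhibitors block probe labeling of enzyme so polarization drops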
PP5 primary: PP5 phosphatase inhibitors, primary screen, biochemical, fluorescence; purified PP5c, OMFP substrate fluorescence; inhibition, % at 6.7 µM; actives 0.18% (n = 320,000);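 active means inhibition above the campaign's mean inhibition across all tested compounds plus 3 SD, cut at about 9.5% in these data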
PP5 conf: PP5 phosphatase inhibitors, confirmation, biochemical, fluorescence, human. shares compounds with PP5 primary. Purified PP5, fluorogenic phosphatase substrate. inhibition, % at 6.7 µM. actives 22% (n = 460); in the data active means inhibition above about 9.5%
PP1 inh counter: PP1 phosphatase inhibitors, counter-screen for PP5 inhibitor project, biochemical, fluorescence, triplicate. shares compounds with PP5 primary. PP1 enzyme, fluorescent phosphatase substrate. inhibition, % at 6.7 µM. actives 4% (n = 460); in the data active means inhibition above about 16%
Numbers stand for hits; i = inactive; nt = no result shown.

SMILES	PAFAH1B3 FP inh	PAFAH1B2 inh	pPAFAH FP inh	PP1 counter	PAFAH2 inh	PP5 primary	PP5 conf	PP1 inh counter
Cc1ccccc1NC1=C/C(=N\S(=O)(=O)c2cccs2)c2ccccc2C1=O	64.3	24.6	i	i	40.4	14.8	51.2	i
CC(C)(C)P(=O)(CO)c1ccccc1 (configuration not stated)	i	i	i	i	i	10.8	i	i
O=C(O)c1ccc(S(=O)(=O)/N=C2\C=C(Nc3ccccc3F)C(=O)c3ccccc32)cc1	61.0	57.5	i	i	72.4	9.6	42.5	i
CC1CCCC(NC(=O)COC(=O)c2ccc(S(=O)(=O)N3CCOCC3)cc2)C1C (configuration not stated)	i	i	i	i	i	i	nt	nt
O=C(O)C1C2C=CC(O2)C1C(=O)Nc1ccc2c(c1)OCCO2 (configuration not stated)	nt	nt	i	i	nt	15	i	i
COc1ccc(C2CC(c3ccc(Cl)cc3)Nc3nc(NC(=O)c4ccco4)nn32)cc1 (configuration not stated)	i	i	nt	nt	i	nt	nt	nt
O=C(O)C1C2C=CC(O2)C1C(=O)Nc1ccc(S(=O)(=O)N2CCc3ccccc32)cc1 (configuration not stated)	i	i	i	i	i	17	i	i
O=c1c(O)c(-c2ccccc2)oc2cc(O)cc(O)c12	i	i	i	nt	i	nt	nt	nt
CN1CCCCCC1C(=O)N1CCC(N2CCC(C(=O)N3CCOCC3)CC2)CC1 (configuration not stated)	i	i	i	i	i	i	nt	nt
CCOc1cc(/C=C2\C(=O)N(c3ccc(C(N)=O)cc3)N=C2C)ccc1OC(=O)c1cccs1	i	i	i	i	i	12.1	i	i
CC(C)OC(=O)c1cc(NC(=O)C2C3C=CC(O3)C2C(=O)O)cc(C(=O)OC(C)C)c1 (configuration not stated)	i	i	i	i	i	31	i	i
Cc1sc(N)nc1-c1ccccc1	i	i	i	i	i	i	nt	nt
CN(C)c1cccc(F)c1C(=O)NC(=O)Nc1ccc(Cl)cc1	i	i	nt	nt	i	nt	nt	nt
CCCCCCOc1ccc(C(=O)n2cnc(N)n2)cc1	i	i	i	i	i	12.1	i	i
CC(C)(C)c1ccc(COn2ccnc2)cc1	i	i	i	i	i	i	nt	nt
O=C(COC(=O)c1cc(=O)[nH]c2ccccc12)NC1CCCCC1	i	i	i	nt	i	nt	nt	nt
CC1CC(C)CN(C(=O)c2ccc3c(=O)n(Cc4ccc5c(c4)OCO5)c(=S)[nH]c3c2)C1 (configuration not stated)	i	i	i	i	i	11.1	i	i
CC(=O)N1CCN(C(=O)c2ccc(Cl)c(S(=O)(=O)N3CCCCCC3)c2)CC1	i	i	i	i	i	i	nt	nt
COc1ccc(OCCNC(=O)c2cccc(Oc3ccc(C(F)(F)F)cc3[N+](=O)[O-])c2)cc1	i	i	i	i	i	10.5	i	i
CC(=O)Nc1ccc(NC2=C/C(=N/S(=O)(=O)c3cccs3)c3ccccc3C2=O)cc1	nt	nt	30.7	i	nt	13.6	31.6	i
CN1C=CC=C/C1=C1\SC(=S)N(C2CCCCC2)C1=O	i	i	i	i	i	9.7	i	i
CCCOc1ccc(C(=O)N/N=C/c2c[nH]c3ccc(Br)cc23)cc1	i	i	27.0	i	i	11.8	i	i
O=C(NC1(O)C(=O)c2ccccc2C1=O)c1ccc(C(F)(F)F)cc1	nt	nt	i	i	nt	18	38	i
Cc1cccc(N/C(N)=N/c2nc3c(c(=O)[nH]2)CCCC3)c1	i	i	i	i	i	13	i	i
O=C(c1cc(-c2ccc(Cl)cc2)n(-c2ccc(Cl)cc2)n1)N1CCOCC1	i	i	i	i	i	13.2	i	i
SMILES	PAFAH1B3 FP inh	PAFAH1B2 inh	pPAFAH FP inh	PP1 counter	PAFAH2 inh	PP5 primary	PP5 conf	PP1 inh counter
COc1ccc2c(c1)c(C(=O)N/N=C/c1ccc(Br)cc1)c(C)n2C	i	i	i	i	i	i	nt	nt
CCOC(=O)c1oc2ccccc2c1COC(=O)C(C)NC(=O)c1ccco1 (configuration not stated)	i	i	i	i	i	i	nt	nt
Cc1occc1-c1nnc(SCC(=O)NC2CCCCC2C)o1 (configuration not stated)	i	i	nt	nt	i	nt	nt	nt
CCOc1ccc(CCNC(=O)c2ccc3c(c2)NC(=O)C2CCCN32)cc1OCC (configuration not stated)	nt	nt	i	i	nt	i	nt	nt
CCn1c(CSc2nc3ccccc3[nH]2)nc2cc(C(=O)O)ccc21	i	i	i	i	i	i	nt	nt
CC1(NC(=O)CCc2nc3sc4c(c3c(=O)[nH]2)CCCC4)CCS(=O)(=O)C1 (configuration not stated)	i	i	i	i	i	10.3	i	i
Cc1ccc(-c2ccc(/C=N\n3cnnc3)o2)c(Br)c1	i	i	i	i	i	10.5	i	i
CCCOC(=O)c1ccc(NC(=O)C2C3C=CC(O3)C2C(=O)O)cc1 (configuration not stated)	i	i	i	i	i	21	i	i
COc1ccccc1N(C(=O)Cn1nnc(-c2ccc(C)o2)n1)C(C(=O)NC1CCCC1)c1ccncc1 (configuration not stated)	i	i	i	i	i	i	nt	nt
Cc1cc(C2(c3ccc(O)c(C)c3)C(=O)Nc3ccccc32)ccc1O	i	i	i	i	i	15.7	i	i
COCCn1c(N)c(N(Cc2ccccc2)C(=O)COc2ccccc2F)c(=O)[nH]c1=O	i	i	i	i	i	i	nt	nt
O=C(CN1C(=O)/C(=C/c2ccc(Cl)cc2)SC1=S)NC1C=CS(=O)(=O)C1 (configuration not stated)	i	i	i	i	i	i	nt	nt
N#Cc1c(N2CCN(C(=O)c3ccccc3Cl)CC2)nc(-c2ccccc2)c2c1CCCC2	i	i	i	i	i	i	nt	nt
O=C(COC(=O)c1ccc2ccccc2c1O)NCc1ccccc1	i	i	i	i	i	i	nt	nt
Cc1cc(C)n(Cc2ccc(C(=O)O)cc2)n1	i	i	i	i	i	i	nt	nt
COc1cc(C2Nc3ccc4ccccc4c3C3=C2C(=O)CC(C)(C)C3)ccc1OCC(=O)O (configuration not stated)	i	i	i	i	i	i	nt	nt

Source: PubChem (The Scripps Research Institute Molecular Screening Center)
